AmpC no deterg – AmpC beta-lactamase inhibition without detergent | P00811 | AmpC nitrocefin hydrolysis, absorbance 480 nm, 0.0001% Triton | Potency, µM (series often up to 57.1 µM), most hits filed as inhibitors | 330,000 tested, 0.52% active; further: nearly all actives have a fitted effect of over 20% in size
Target sequence (P00811 whole entry, looked up): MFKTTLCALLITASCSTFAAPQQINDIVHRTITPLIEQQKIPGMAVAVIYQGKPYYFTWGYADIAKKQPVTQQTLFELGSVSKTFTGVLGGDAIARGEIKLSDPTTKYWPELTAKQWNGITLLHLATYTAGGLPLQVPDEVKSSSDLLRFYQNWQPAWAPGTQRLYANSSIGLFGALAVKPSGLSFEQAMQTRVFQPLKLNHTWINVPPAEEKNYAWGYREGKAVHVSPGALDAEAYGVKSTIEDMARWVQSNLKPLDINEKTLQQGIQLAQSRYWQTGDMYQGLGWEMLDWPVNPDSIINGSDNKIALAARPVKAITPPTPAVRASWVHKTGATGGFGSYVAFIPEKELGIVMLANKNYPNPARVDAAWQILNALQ
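20 mM phosphate pH 7.0 + 0.01% (detergent screen) or 0.0001% Triton X-100; 5.3 nM AmpC reagent; cpd preinc 15 min RT; nitrocefin (800 uM stock) to start; A480 q20 s × 4 min; Activity was normalised to no-enzyme and no-compound control wells.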
HCV inhibitor – HCV inhibition; Potency, µM (highest dose often 41.8 µM), hits mostly inhibitors; Huh7.5.1 HCVcc-Cre infection, luciferase reporter, 44 h; 340,000 tested, 3.4% active
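HCVcc-Cre virus at an moi near 0.5 was added right after compound to cells cultured 4 h from seeding (1,000 cells/well). Luciferase activity was determined 44 h later, 15 min after substrate addition at RT.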
Pf growth 96h – inhibits malaria parasite growth, 96 h; AID 504834; 320,000 tested, 6.9% active; Potency, µM (highest dose often 28.7 µM), hits mostly inhibitors; P. falciparum luciferase reporter growth, 96 h
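Luminescence readout: decreased luciferase signal marks inhibited growth of reporter-expressing P. falciparum in infected red cells (2% hematocrit, 0.05% parasitemia final), exposed to compound two generations (96 h, 37 C, 5% CO2).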
Pf growth 48h – inhibits P. falciparum growth in the first generation, 48 h | P. falciparum luciferase growth in erythrocytes, 48 h | Potency, µM (titrated, usually from 28.7 µM), hits mostly inhibitors | 310,000 tested, 5.9% active
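Luminescence readout; reporter = integrated firefly luciferase in P. falciparum. RBC culture at 2% hematocrit, 0.1% parasitemia final, 37 C/5% CO2; decreased signal taken as growth inhibition.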
AmpC inh detg – blocks E. coli AmpC beta-lactamase in detergent assay; P00811; AmpC hydrolysis of nitrocefin, absorbance 480 nm, 0.01% Triton; Potency, µM (series often up to 114 µM), hits mostly inhibitors; 370,000 tested, 0.041% active; AID 485294; further: nearly all actives have a fitted effect of over 25% in size
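20 mM phosphate pH 7.0 + 0.01% (detergent screen) or 0.0001% Triton X-100; 5.3 nM AmpC reagent; cpd preinc 15 min RT; nitrocefin (800 uM stock) to start; A480 q20 s × 4 min; Activity was normalised to no-enzyme and no-compound control wells.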
AMA1-RON2 inh – AMA1-RON2 (P. falciparum) interaction inhibition | AlphaScreen AMA1-biotinylated RON2 peptide binding | Potency, µM (series often up to 58.2 µM), most hits filed as inhibitors | 360,000 tested, 0.2% active | AID 720542; further: nearly all actives have a fitted effect of over 45% in size
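AMA1 (3D7) with his tag at 25 nM final met compounds first, then biotinylated RON2 peptide at 25 nM; detection used donor plus acceptor beads, 10 µg/mL apiece, read by AlphaScreen after 30 min at room temperature.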
A number is an active result; [ ] = dose if it differs, or a comment. Only some compounds are listed: those with a hit (about 11% of all), similar ones and a draw of the others. The call rests on the fitted dose curve; in most records, active means well fitted curve in the direction sought with a large enough effect; inconclusive means small, poorly fitted or top-dose-only effect, or another doubt; inactive means no such curve, though single readings can be large; an effect the other way counts as inactive or inconclusive.

What do the screens show for `COc1ccccc1CN=Cc1[nH]c2ccc(Br)c(Cl)c2c1O`?
AmpC no deterg: inactive; HCV inhibitor: inactive; Pf growth 96h: inactive; AmpC inh detg: inactive; AMA1-RON2 inh: inactive

How did Oc1cccc2ccc(/C=C/c3ccccc3Cl)nc12 do in these assays?
AmpC no deterg: inactive; HCV inhibitor: 7.9µM; Pf growth 96h: inactive; Pf growth 48h: inactive; AmpC inh detg: inactive; AMA1-RON2 inh: inactive

How did O=C(NCc1ccccc1Cl)c1cc2ccccc2o1 do in these assays?
AmpC inh detg: inactive

How did Cc1cccc(Cn2cccc2CNS(=O)(=O)c2ccc(C)c(C)c2)c1 do in these assays?
AmpC inh detg: inactive

What do the screens show for `C/C(=N\Nc1nc(N)cc(Cl)n1)c1ccc(Cl)c(Cl)c1`?
AmpC no deterg: inconclusive; HCV inhibitor: 11µM; Pf growth 96h: inactive; Pf growth 48h: inconclusive; AmpC inh detg: inactive; AMA1-RON2 inh: inactive

Results for CC(=O)N1CCN(C(=O)c2cccc(S(=O)(=O)N3CCN(c4ccccc4)CC3)c2)CC1 ?
AmpC no deterg: inactive; HCV inhibitor: inactive; Pf growth 96h: inactive; Pf growth 48h: inconclusive; AmpC inh detg: inactive; AMA1-RON2 inh: inactive

What do the screens show for `CCOc1ccc(S(=O)(=O)N(C)c2ccc(OCC(=O)NCCc3ccc(OC)cc3)cc2)cc1`?
AmpC no deterg: inactive; HCV inhibitor: inactive; Pf growth 96h: 3.3µM; Pf growth 48h: inactive; AmpC inh detg: inactive; AMA1-RON2 inh: inactive

Results for CCc1cc2c(=O)c(-c3nc4ccccc4[nH]3)coc2c(CN2CCCCC2C)c1O (stereo not drawn) ?
AmpC no deterg: inactive; HCV inhibitor: inconclusive; Pf growth 96h: 0.74µM; Pf growth 48h: 1.5µM; AmpC inh detg: inactive; AMA1-RON2 inh: inactive

Results for Cc1ccc(O)c(-c2cc(C(F)(F)F)[nH]n2)c1 ?
AmpC no deterg: inactive; HCV inhibitor: inactive; Pf growth 96h: 15µM; Pf growth 48h: inconclusive; AmpC inh detg: inactive; AMA1-RON2 inh: inactive

Results for CC(C)(C)OC(=O)N1CCC(c2c(C(=O)N3CCC(c4ccccc4)C3)cnn2-c2ccc(Cl)cc2)CC1 (stereo not drawn) ?
AmpC inh detg: inactive

Results for Cc1[nH]c2ccccc2c1C1N2CC3(C)CN1CC(C)(C2)C3=O (stereo not drawn) ?
AmpC inh detg: inactive

How did O=C(/C=C/c1ccco1)N(Cc1ccc(Cl)cc1)C1CCS(=O)(=O)C1 (stereo not drawn) do in these assays?
AmpC no deterg: inactive; HCV inhibitor: 1.1µM; Pf growth 96h: inconclusive; Pf growth 48h: inactive; AmpC inh detg: inactive; AMA1-RON2 inh: inactive

What do the screens show for `CCCCNC(=O)CSc1nc2ccccc2nc1Cc1ccc(Cl)cc1`?
AmpC inh detg: inactive

How did CCCCOC(=O)Nc1nc(C)c(C(=O)OCC)s1 do in these assays?
AmpC no deterg: inactive; HCV inhibitor: inactive; Pf growth 96h: 1.47µM; AmpC inh detg: inactive; AMA1-RON2 inh: inactive

Results for Cc1ccc(C(=O)CSc2nn3c(=O)c(C(C)(C)C)nnc3s2)cc1 ?
AmpC no deterg: inactive; HCV inhibitor: inactive; Pf growth 96h: inconclusive; Pf growth 48h: inactive; AmpC inh detg: inactive; AMA1-RON2 inh: inactive

How did CN1C(=O)SC(Nc2ccccc2C(=O)O)C1=O (stereo not drawn) do in these assays?
AmpC no deterg: inactive; HCV inhibitor: inactive; Pf growth 96h: 1.3µM; Pf growth 48h: inactive; AmpC inh detg: inactive; AMA1-RON2 inh: inactive

How did CC(C)(C)OC(=O)N(CCc1ccccc1)Cc1ccc(OCc2cccc(NC(=O)C3CC3)c2)cc1 do in these assays?
HCV inhibitor: 12.6µM; AMA1-RON2 inh: inactive

Results for COc1ccc(NC(=O)c2oc3ccccc3c2NC(=O)Cc2coc3ccc(C)cc23)cc1 ?
AmpC inh detg: inactive

Results for CCN(CC)c1ccc(C2Nc3cccc4cccc(c34)N2)cc1 ?
AmpC no deterg: inactive; HCV inhibitor: inactive; Pf growth 96h: inconclusive; Pf growth 48h: 10µM; AmpC inh detg: inactive; AMA1-RON2 inh: inactive

Results for COc1cc2[nH]c(=S)n(NC(=O)CC(C)C)c(=O)c2cc1OC ?
AmpC no deterg: inactive; HCV inhibitor: inactive; Pf growth 96h: 10µM; Pf growth 48h: inactive; AmpC inh detg: inactive; AMA1-RON2 inh: inactive

Results for Cn1c(-c2ccccc2)cnc1SCc1nc2ccccc2c(=O)[nH]1 ?
AmpC no deterg: inactive; HCV inhibitor: inconclusive; Pf growth 96h: 2.3µM; Pf growth 48h: inactive; AmpC inh detg: inactive; AMA1-RON2 inh: inactive

What do the screens show for `Cc1ccc(-n2nc(C(=O)NCc3ccc(F)cc3Cl)c3c4ccccc4n(C)c3c2=O)cc1`?
AmpC inh detg: inactive

What do the screens show for `COc1ccc(Cl)cc1NC(=O)CSc1nc(Nc2ccccc2)nc(N2CCOCC2)n1`?
AmpC no deterg: inactive; HCV inhibitor: 11µM; Pf growth 96h: inactive; Pf growth 48h: inactive; AmpC inh detg: inactive; AMA1-RON2 inh: inactive

What do the screens show for `CCOC(=O)c1c(C)[nH]c(C)c1S(=O)(=O)N(C)CC(=O)Nc1ccc(OC)cc1`?
AmpC inh detg: inactive

How did O=C(COc1ccccc1[N+](=O)[O-])NCC1(N2CCCCC2)CCCCC1 do in these assays?
AmpC no deterg: inactive; HCV inhibitor: inactive; Pf growth 96h: inactive; Pf growth 48h: inactive; AmpC inh detg: inactive; AMA1-RON2 inh: inactive

Results for CC(C)CC(C(=O)NCc1ccc(F)cc1)N1Cc2ccccc2C1=O (stereo not drawn) ?
AmpC inh detg: inactive

What do the screens show for `O=C(NCc1cccnc1)C1CC(c2ccc(Cl)c(Cl)c2)=NO1` (stereo not drawn)?
AmpC no deterg: inactive; HCV inhibitor: inactive; Pf growth 96h: inconclusive; Pf growth 48h: inactive; AmpC inh detg: inconclusive; AMA1-RON2 inh: inactive

Results for CCC(C)(C)C(=O)Nc1ncc(S(=O)(=O)c2ccc([N+](=O)[O-])cc2)s1 ?
AmpC no deterg: inactive; HCV inhibitor: inactive; Pf growth 96h: 2.94µM; Pf growth 48h: 8.28µM; AmpC inh detg: inconclusive; AMA1-RON2 inh: inconclusive

How did O=c1ccc(-c2nc3ccccc3n2Cc2ccc(Cl)cc2)c[nH]1 do in these assays?
AmpC no deterg: inactive; HCV inhibitor: inactive; Pf growth 96h: 9.3µM; Pf growth 48h: 5.9µM; AmpC inh detg: inactive; AMA1-RON2 inh: inactive
